# From the supplement of paper PMC8728848
# About 410 targets per protein were measured; listed, in parts, are those with the strongest signals and a random draw of the rest.
# B1: PX14343B-bfa-546-20-546 (Bacteroides fragilis) (protein)
# chain: CDLERYPLTDLSEETFWNSESNAELALTSLYRGSLTDGVEYNPSDWWSYHGMIMMEHLSDNAFDRRGENNPFFKISSGNLTADNAFIKRYWETSYKRIGYCNRFLVGIQNSSESEKKTRMIAEARFLRATQYFYLASYFKNVPLVENVLTGEEANNVTKTSQADILKWCVTEFTAAAADLPRFSAIPAGEAGRACKQAALAFLGRTCMLQKDWKSGAKAFHDIMELGDNAINANYQELFYPSTGTSNKENIFYIQYLENYLGTGLPQHALSAKDGGWSLVNPAADLYESYEFKDGTPFSYDDPRYDPSNLGKDRDPRLDYTIYYNGAIFMGTEYKMSPDYSAAKKEKLDYTSEASRTGFMMRKYFEESTPINDVQSANGLTPVIRYAEVLLGYLECLVEDNQTITQGILDETINAVRGRASVNMPPVTEVTPAKLREIVRHERRIELAMEGIRYWDIMRWGIAHEVLSQKIWGAPYPGSTQYATTTKEVDPTGNYRWYVGKRAFRNPTDYTWPIPQSEQNINPNLRD
# Legend:
# Assay in all cases: glycan array binding signal (z-score within array); higher = stronger binding
# Conditions in all cases: glycan notation: IUPAC condensed, linker removed
# [1] = biological target: Fuc(a1-2)Gal(b1-3)GalNAc(b1-3)Gal
# In short: (§1)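 Negative Z-scores can be read as non-binding. The Z-score is calculated within each array and then averaged across arrays of one protein sequence at different concentrations or buffers and across linkers. Arrays, 3228 in all, were curated from the Consortium for Functional Glycomics database and kept only where the protein sequence was available.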
# [2] = biological target: Fuc(a1-2)Gal(b1-3)GlcNAc(b1-3)[Fuc(a1-2)Gal(b1-3)GlcNAc(b1-6)]GalNAc
# In short: as §1
# [3] = biological target: Fuc(a1-2)Gal3S(b1-4)GlcNAc
# In short: as §1
# [4] = biological target: Fuc(a1-2)Gal6S(b1-3)GlcNAc
# In short: as §1
# [5] = biological target: Fuc(a1-2)Gal6S(b1-3)GlcNAc6S
# In short: as §1
# [6] = biological target: Fuc(a1-2)Gal6S(b1-4)Glc6S
# In short: as §1
# [7] = biological target: Fuc(a1-2)[Gal(a1-3)]Gal(b1-4)GlcNAc
# In short: as §1
# [8] = biological target: Fuc(a1-2)[Gal(a1-3)]Gal(b1-4)[Fuc(a1-3)]Glc
# In short: as §1
# [9] = biological target: Fuc(a1-2)[GalNAc(a1-3)]Gal(b1-4)GlcNAc(b1-3)Gal(b1-4)GlcNAc
# In short: as §1
# [10] = biological target: Fuc(a1-2)[GalNAc(a1-4)]Gal(b1-4)GlcNAc
# In short: as §1
# [11] = biological target: Fuc(a1-3)[Gal(b1-4)]GlcNAc6S
# In short: as §1
# Gal(a1-3)Gal(b1-4)GlcNAc = biological target: Gal(a1-3)Gal(b1-4)GlcNAc
# In short: as §1
# Gal(b1-3)Gal(b1-4)GlcNAc = biological target: Gal(b1-3)Gal(b1-4)GlcNAc
# In short: as §1
# [12] = biological target: Gal(b1-3)GalNAc(a1-3)[Fuc(a1-2)]Gal(b1-4)Glc
# In short: as §1
# [13] = biological target: Gal(b1-3)GlcNAc(b1-2)[Gal(b1-3)GlcNAc(b1-6)]Man(a1-6)[Gal(b1-3)GlcNAc(b1-2)Man(a1-3)]Man(b1-4)GlcNAc(b1-4)GlcNAc
# In short: as §1
# [14] = biological target: Gal(b1-3)GlcNAc(b1-3)Gal(b1-4)GlcNAc(b1-3)Gal(b1-4)GlcNAc(b1-2)[Gal(b1-3)GlcNAc(b1-3)Gal(b1-4)GlcNAc(b1-3)Gal(b1-4)GlcNAc(b1-6)]Man(a1-6)[Gal(b1-3)GlcNAc(b1-3)Gal(b1-4)GlcNAc(b1-3)Gal(b1-4)GlcNAc(b1-2)Man(a1-3)]Man(b1-4)GlcNAc(b1-4)[Fuc(a1-6)]GlcNAc
# In short: as §1
# [15] = biological target: Gal(b1-3)GlcNAc(b1-3)GalNAc
# In short: as §1
# Gal(b1-4)GlcNAc = biological target: Gal(b1-4)GlcNAc
# In short: as §1
# [16] = biological target: Gal(b1-4)GlcNAc(b1-3)Gal(b1-4)GlcNAc
# In short: as §1
# [17] = biological target: Gal(b1-4)GlcNAc(b1-3)Gal(b1-4)GlcNAc(b1-3)Gal(b1-4)GlcNAc
# In short: as §1
# [18] = biological target: Gal(b1-4)GlcNAc(b1-3)[Gal(b1-4)GlcNAc(b1-6)]Gal(b1-4)GlcNAc
# In short: as §1
# Gal6S(b1-3)GlcNAc = biological target: Gal6S(b1-3)GlcNAc
# In short: as §1
# Gal6S(b1-3)GlcNAc6S = biological target: Gal6S(b1-3)GlcNAc6S
# In short: as §1
# Gal6S(b1-4)Glc = biological target: Gal6S(b1-4)Glc
# In short: as §1
# Gal6S(b1-4)Glc6S = biological target: Gal6S(b1-4)Glc6S
# In short: as §1
# Gal6S(b1-4)GlcNAc = biological target: Gal6S(b1-4)GlcNAc
# In short: as §1
# Gal6S(b1-4)GlcNAc6S = biological target: Gal6S(b1-4)GlcNAc6S
# In short: as §1
# GalNAc(b1-3)Gal = biological target: GalNAc(b1-3)Gal
# In short: as §1
# [19] = biological target: GalNAc3S(b1-4)[Fuc(a1-3)]GlcNAc
# In short: as §1
# GalNAc6S(b1-4)GlcNAc = biological target: GalNAc6S(b1-4)GlcNAc
# In short: as §1
# [20] = biological target: GlcNAc(b1-2)[GlcNAc(b1-4)]Man(a1-3)[GlcNAc(b1-4)][GlcNAc(b1-2)Man(a1-6)]Man(b1-4)GlcNAc(b1-4)GlcNAc
# In short: as §1
# GlcNAc(b1-3)Gal(b1-4)Glc = biological target: GlcNAc(b1-3)Gal(b1-4)Glc
# In short: as §1
# Kdn(a2-3)Gal(b1-4)GlcNAc = biological target: Kdn(a2-3)Gal(b1-4)GlcNAc
# In short: as §1
# [21] = biological target: Man(a1-3)[Man(a1-6)]Man(a1-6)[Man(a1-3)]Man(b1-4)GlcNAc(b1-4)GlcNAc
# In short: as §1
# [22] = biological target: Neu5Ac(a2-3)Gal(b1-4)GlcNAc
# In short: as §1
# Neu5Ac(a2-6)Gal(b1-4)Glc = biological target: Neu5Ac(a2-6)Gal(b1-4)Glc
# In short: as §1
# [23] = biological target: Neu5Ac(a2-6)Gal(b1-4)GlcNAc(b1-2)Man(a1-3)[Neu5Ac(a2-3)Gal(b1-4)GlcNAc(b1-2)Man(a1-6)]Man(b1-4)GlcNAc(b1-4)GlcNAc
# In short: as §1
# [24] = biological target: Neu5Ac(a2-6)Gal(b1-4)GlcNAc(b1-2)Man(a1-6)Man(b1-4)GlcNAc(b1-4)GlcNAc
# In short: as §1
# [25] = biological target: Neu5Ac(a2-6)Gal(b1-4)GlcNAc(b1-6)GalNAc
# In short: as §1
# [26] = biological target: Neu5Ac(a2-8)Neu5Ac(a2-3)Gal(b1-3)GalNAc(b1-4)[Neu5Ac(a2-3)]Gal(b1-4)Glc
# In short: as §1
# [27] = biological target: Neu5Ac(a2-8)Neu5Ac(a2-3)Gal(b1-3)GalNAc(b1-4)[Neu5Ac(a2-8)Neu5Ac(a2-3)]Gal(b1-4)Glc
# In short: as §1
# [28] = biological target: Neu5Ac(a2-8)Neu5Ac(a2-3)[GalNAc(b1-4)]Gal(b1-4)Glc
# In short: as §1
# [29] = biological target: Neu5Gc(a2-3)Gal(b1-4)GlcNAc
# In short: as §1
# [30] = biological target: Neu5Gc(a2-3)Gal(b1-4)GlcNAc(b1-3)Gal(b1-4)GlcNAc(b1-2)Man(a1-3)[Neu5Gc(a2-3)Gal(b1-4)GlcNAc(b1-3)Gal(b1-4)GlcNAc(b1-2)Man(a1-6)]Man(b1-4)GlcNAc(b1-4)GlcNAc
# In short: as §1
# [31] = biological target: Neu5Gc(a2-3)Gal(b1-4)[Fuc(a1-3)]GlcNAc
# In short: as §1
binder,measurement,setting,value
B1,glycan array binding signal (z-score),[1],-0.117
same,glycan array binding signal (z-score),[2],-0.126
same,glycan array binding signal (z-score),[3],4.47
same,glycan array binding signal (z-score),[4],2.42
same,glycan array binding signal (z-score),[5],6.35
same,glycan array binding signal (z-score),[6],0.709
same,glycan array binding signal (z-score),[7],-0.126
same,glycan array binding signal (z-score),[8],-0.124
same,glycan array binding signal (z-score),[9],-0.126
same,glycan array binding signal (z-score),[10],-0.115
same,glycan array binding signal (z-score),[11],-0.129
same,glycan array binding signal (z-score),Gal(a1-3)Gal(b1-4)GlcNAc,-0.122
same,glycan array binding signal (z-score),Gal(b1-3)Gal(b1-4)GlcNAc,-0.113
same,glycan array binding signal (z-score),[12],-0.122
same,glycan array binding signal (z-score),[13],-0.117
same,glycan array binding signal (z-score),[14],-0.113
same,glycan array binding signal (z-score),[15],-0.12
same,glycan array binding signal (z-score),Gal(b1-4)GlcNAc,-0.128
same,glycan array binding signal (z-score),[16],-0.132
same,glycan array binding signal (z-score),[17],-0.113
same,glycan array binding signal (z-score),[18],-0.123
same,glycan array binding signal (z-score),Gal6S(b1-3)GlcNAc,9.99
same,glycan array binding signal (z-score),Gal6S(b1-3)GlcNAc6S,6.09
same,glycan array binding signal (z-score),Gal6S(b1-4)Glc,1.73
same,glycan array binding signal (z-score),Gal6S(b1-4)Glc6S,3.07
same,glycan array binding signal (z-score),Gal6S(b1-4)GlcNAc,9.6
same,glycan array binding signal (z-score),Gal6S(b1-4)GlcNAc6S,13.3
same,glycan array binding signal (z-score),GalNAc(b1-3)Gal,-0.123
same,glycan array binding signal (z-score),[19],-0.136
same,glycan array binding signal (z-score),GalNAc6S(b1-4)GlcNAc,10.1
same,glycan array binding signal (z-score),[20],-0.124
same,glycan array binding signal (z-score),GlcNAc(b1-3)Gal(b1-4)Glc,-0.13
same,glycan array binding signal (z-score),Kdn(a2-3)Gal(b1-4)GlcNAc,-0.123
same,glycan array binding signal (z-score),[21],-0.104
same,glycan array binding signal (z-score),[22],-0.121
same,glycan array binding signal (z-score),Neu5Ac(a2-6)Gal(b1-4)Glc,-0.122
same,glycan array binding signal (z-score),[23],-0.127
same,glycan array binding signal (z-score),[24],-0.119
same,glycan array binding signal (z-score),[25],-0.123
same,glycan array binding signal (z-score),[26],-0.129
same,glycan array binding signal (z-score),[27],-0.12
same,glycan array binding signal (z-score),[28],-0.131
same,glycan array binding signal (z-score),[29],-0.122
same,glycan array binding signal (z-score),[30],-0.129
same,glycan array binding signal (z-score),[31],-0.113
